Hits are enriched below; roughly 3.5% of the tested compounds scored in any of these assays.
TEAD-YAP block: TEAD-YAP interaction inhibition. HEK-TIYL cells, TEAD-Gal4/YAP UAS-luciferase luminescence. inhibition, % at 9.12 µM. actives 1.4% (n = 640,000); in the data active means inhibition above about 32%;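 further: 0% = median of test compound wells and 100% = reference inhibitor wells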
MITF primary: human MITF inhibition, primary screen. inhibition, % at 2.6 µM. actives 0.91% (n = 650,000). AlphaScreen MITF homodimerization, bead proximity signal; in the data active means inhibition above about 50%;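 further: 0% = vehicle wells with protein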
Target sequence (O75030 whole entry, looked up): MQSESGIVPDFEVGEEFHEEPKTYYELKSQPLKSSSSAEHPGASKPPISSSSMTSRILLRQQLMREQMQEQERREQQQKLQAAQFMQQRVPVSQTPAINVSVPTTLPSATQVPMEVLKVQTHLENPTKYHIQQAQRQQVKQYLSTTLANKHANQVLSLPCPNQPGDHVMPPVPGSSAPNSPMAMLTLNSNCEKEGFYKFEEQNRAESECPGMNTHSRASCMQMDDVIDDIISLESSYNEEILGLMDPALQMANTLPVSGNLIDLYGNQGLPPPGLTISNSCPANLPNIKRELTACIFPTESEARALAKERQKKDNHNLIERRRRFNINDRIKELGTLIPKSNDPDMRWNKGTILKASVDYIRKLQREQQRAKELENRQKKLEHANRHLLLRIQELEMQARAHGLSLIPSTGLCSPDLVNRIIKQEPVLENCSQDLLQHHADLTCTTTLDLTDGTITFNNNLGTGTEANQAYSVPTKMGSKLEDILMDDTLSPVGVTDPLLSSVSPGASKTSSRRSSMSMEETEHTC
GPR151 activ: activates the human receptor GPR151. PathHunter beta-arrestin GPR151 cells, luminescence. activation, % at 11.2 µM. actives 1% (n = 650,000). AID 1508602; in the data active means activation above about 4.9%;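 further: 0% = median of compound wells and 100% = cells with positive control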
FBW7 activator: human FBW7 E3 ligase activation, primary screen. AID 1259310. actives 0.13% (n = 650,000). Q969H0. normalized activity (activation), % at 26.1 µM. AlphaScreen FBW7–phospho-cyclin E peptide binding, activator screen; in the data active means normalized activity above about 1.9%;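 further: purified mutant Fbw7 with reduced substrate affinity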
MITF inh conf: human MITF inhibition, confirmation; shares compounds with MITF primary; actives 16% (n = 4,700); inhibition, % at 2.6 µM; AID 1259372; AlphaScreen MITF homodimerization, biotin/His-MITF beads;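 active means inhibition above a cutoff derived from the DMSO control wells, cut at about 28% in these data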;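 further: 0% = MITF dimer wells with DMSO only; inhibitors lower the bead chemiluminescence by keeping MITF from dimerizing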
AlphaScreen intf2: counter-screen: compounds optically interfering with AlphaScreen. shares compounds with MITF primary. LysRS AlphaScreen counterscreen, signal interference, triplicate. inhibition, % at 2.6 µM. actives 7.6% (n = 4,700);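 active means inhibition above a cutoff derived from the DMSO control wells, cut at about 30% in these data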
Numbers without * were called inactive; nt = not tested or not shown.

SMILES | TEAD-YAP block | MITF primary | GPR151 activ | FBW7 activator | MITF inh conf | AlphaScreen intf2
N#CCCn1cc(CNCc2ccccc2)c(-c2ccccc2)n1 | 4 | 54* | 2 | 0 | 14 | 13
COC(=O)C1=CN(CC23CC4CC(CC(C4)C2)C3)C=C(C(=O)OC)C1c1cccs1 | -13 | 6 | 2 | 1 | nt | nt
O=C(CN1CCc2nc(-c3ccccc3)[nH]c(=O)c2C1)N1CCN(c2ccccc2F)CC1 | 15 | 0 | 2 | 0 | nt | nt
CCc1ccc(N=c2ssc3c2-c2cc(C)c(C)cc2NC3(C)C)cc1 | 14 | -5 | 0 | 0 | nt | nt
COc1cccc(CN2CCN(Cc3cc(OC)ccc3OC)CC2)c1 | 8 | 75* | 1 | 0 | -4 | 1
CCN(CC)C(=O)C1CCCN(Cc2ccc([N+](=O)[O-])o2)C1 (configuration not stated) | 14 | 56* | 1 | 0 | 4 | 9
O=C(NCc1ccccc1)C(c1cccs1)N(Cc1cccs1)C(=O)c1cnccn1 (configuration not stated) | 6 | 18 | -1 | 0 | nt | nt
CCOc1ncccc1C(=O)Nc1sc2c(c1C#N)CCC(C)C2 (configuration not stated) | -11 | -5 | 0 | 0 | nt | nt
COC(=O)CCC(=O)Nc1sc(C)c(C)c1C(N)=O | -5 | 2 | 1 | 0 | nt | nt
O=C(c1cc(F)cc(F)c1)N1CC[C@@H](c2ccccc2)[C@H](O)C1 | -3 | 53* | -1 | 0 | -3 | 7
CN(C)CCNC(=O)c1c[nH]c2ccc(S(=O)(=O)N3CCc4ccccc4C3)cc2c1=O | -5 | -8 | -1 | 0 | nt | nt
O=C(CNC1CCCCC1)Nc1ccc(CN2CCCCC2)cc1 | -7 | 74* | 1 | 0 | 6 | 18
O=C(Nc1ccc(Cl)c(Cl)c1)c1ccc(F)c(S(=O)(=O)NC2CCCC2)c1 | 10 | 14 | -1 | 0 | nt | nt
O=C(COC(=O)c1ccco1)c1ccc2ccccc2c1 | -1 | 92* | 3 | 0 | 9 | 8
Cc1cc(C)c(OCCN2CCOCC2)c(Cl)c1 | 6 | 54* | -1 | 1 | 17 | 12
O=C(O)c1ccc(Nc2nnc(-c3c[nH]c4ccccc34)o2)cc1 | 2 | 0 | -7 | 0 | nt | nt
O=C(NC(=S)Nc1ccc(F)cc1)c1ccccc1[N+](=O)[O-] | -18 | 20 | 1 | 1 | nt | nt
COCCCNCCOc1ccc2ccccc2c1Br | -4 | 59* | 0 | 0 | 7 | 18
N=C1/C(=C/c2ccc3c(c2)OCO3)C(=O)N=C2SC(Cc3ccccc3)=NN12 | -6 | -10 | 3 | 0 | nt | nt
O=C(c1cccc(Cl)c1)N1CCN(Cc2cccc(F)c2)CC1 | 3 | 67* | 0 | 0 | -4 | 6
CCOc1ccc(CN2CCN(Cc3cnc(-c4ccccc4)s3)CC2CCO)cc1 (configuration not stated) | 12 | 16 | -1 | 0 | nt | nt
Cc1ccn2cc(-c3ccc([N+](=O)[O-])cc3)nc2c1 | -1 | 11 | -4 | 0 | nt | nt
O=C(Cn1nc(-c2ccc3c(c2)OCCO3)ccc1=O)Nc1ccccc1-c1ccccc1 | 5 | 72* | 0 | 0 | 9 | 10
Cc1cc(C)nc(/N=C/c2nc(-c3ccccc3Br)oc2O)c1 | -54 | -5 | 0 | 0 | nt | nt
COCCNC(=S)NNC(=O)c1cc(Cl)ccc1OC | -6 | 63* | -1 | 0 | 12 | 14
SMILES | TEAD-YAP block | MITF primary | GPR151 activ | FBW7 activator | MITF inh conf | AlphaScreen intf2
c1ccc(CN2CCC(NCc3ccccn3)CC2)cc1 | 4 | 62* | 0 | 0 | 9 | 16
CCN(C(=O)c1cc2c(=O)n3cccc(C)c3nc2n1C)c1ccccc1 | 12 | 53* | 0 | 1 | -3 | 8
COc1ccc(Cl)cc1NS(=O)(=O)c1cccc2nsnc12 | -9 | -2 | -1 | 0 | nt | nt
O=C(Cn1cnc2sc3c(c2c1=O)CCCC3)NCCC(=O)N1CCN(Cc2ccccc2)CC1 | 7 | 15 | 0 | 0 | nt | nt
CC(C)CNC(=O)c1cn(C2CCCCC2)cc(C(=O)NCCc2cccnc2)c1=O | -43 | 51* | -1 | 0 | 3 | 0
Cc1ccc(C)n1-c1ccccc1C(=O)O | 0 | 1 | 0 | -2 | nt | nt
COc1cc(C2C(C(=O)OCCc3ccccc3)=C(C)NC3=C2C(=O)CC(C)(C)C3)ccc1OC(C)=O (configuration not stated) | -3 | 16 | 0 | 1 | nt | nt
CCN1CCN(CCCOc2ccc(C)cc2I)CC1 | -5 | 57* | -1 | 0 | 6 | 16
COc1cc(OC)cc(C(=O)N2CCN(Cc3ccco3)CC2)c1 | 2 | 59* | -2 | 0 | 3 | 16
COc1ccc(-n2nc(C(=O)NCC(=O)Nc3cccc(C(F)(F)F)c3)c3ccccc3c2=O)cc1Cl | 11 | 3 | 1 | 0 | nt | nt

Assay outcomes (PubChem BioAssay)
